Active and inactive are the calls of the source.
Key:
[1] = compounds binding Alexa647 anti-His antibody – biochemical, small-molecule microarray, 635 nm fluorescence, artefact control for SMM control protein annotation, primary screen (AID 1128); settings: higher = more signal;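 note: score merges feature fluorescence with signal-to-noise for each printed compound spot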
[2] = test system: Human papillomavirus type 1a E7 protein (residues 1-88); test: HPV1a E7 small-molecule binders, primary screen, biochemical, small-molecule microarray, residues 1-88, 635 nm (AID 1129); settings: small-molecule microarray binding, fluorescence 635 nm; higher = more signal
[3] = molecular target: Focal adhesion kinase 1 (Homo sapiens) (UniProt Q05397); test: PTK2 protein binding on printed compound slides – biochemical, small-molecule microarray, 635/667 nm fluorescence, BSA, DTT, primary screen (AID 1130); settings: 635 nm fluorescence, higher = more signal;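 note: composite of spot emission at 667 nm and signal to noise over triplicate slides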
Sequence of Focal adhesion kinase 1 (Homo sapiens) (Q05397 whole entry, looked up): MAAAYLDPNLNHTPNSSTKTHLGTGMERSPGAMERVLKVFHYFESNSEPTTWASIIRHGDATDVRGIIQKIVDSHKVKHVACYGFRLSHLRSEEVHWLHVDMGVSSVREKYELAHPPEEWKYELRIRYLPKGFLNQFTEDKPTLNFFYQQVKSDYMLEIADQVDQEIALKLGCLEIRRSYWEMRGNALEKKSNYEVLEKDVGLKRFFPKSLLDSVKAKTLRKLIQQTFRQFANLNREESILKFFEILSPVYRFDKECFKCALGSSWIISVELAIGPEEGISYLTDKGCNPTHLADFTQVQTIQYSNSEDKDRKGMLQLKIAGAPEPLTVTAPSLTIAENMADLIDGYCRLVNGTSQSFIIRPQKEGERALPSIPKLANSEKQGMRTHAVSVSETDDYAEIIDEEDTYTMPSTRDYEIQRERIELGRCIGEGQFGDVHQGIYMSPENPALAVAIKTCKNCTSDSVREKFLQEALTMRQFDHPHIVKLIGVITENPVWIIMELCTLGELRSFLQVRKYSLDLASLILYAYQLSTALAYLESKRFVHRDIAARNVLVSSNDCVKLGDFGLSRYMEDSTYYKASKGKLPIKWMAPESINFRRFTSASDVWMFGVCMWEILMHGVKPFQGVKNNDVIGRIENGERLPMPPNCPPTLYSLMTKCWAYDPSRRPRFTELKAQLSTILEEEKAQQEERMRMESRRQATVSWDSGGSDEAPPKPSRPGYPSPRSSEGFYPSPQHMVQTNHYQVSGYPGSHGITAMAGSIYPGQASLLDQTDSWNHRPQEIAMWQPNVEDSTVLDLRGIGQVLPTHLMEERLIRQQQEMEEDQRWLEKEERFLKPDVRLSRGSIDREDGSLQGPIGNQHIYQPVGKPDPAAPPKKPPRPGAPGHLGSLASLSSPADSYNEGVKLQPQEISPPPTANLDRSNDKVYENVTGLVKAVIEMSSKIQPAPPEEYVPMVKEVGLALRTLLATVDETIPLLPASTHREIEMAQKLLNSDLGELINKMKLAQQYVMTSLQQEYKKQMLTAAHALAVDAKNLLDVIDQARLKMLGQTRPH

[4] = test system: Fibrinogen (Alexa647-labelled); test: Alexa647-fibrinogen binding to printed small molecules – biochemical, small-molecule microarray, 635/667 nm fluorescence, artefact control for SMM control-protein annotation, profiling panel (AID 1131); settings: fibrinogen-A647 binding fluorescence, higher = more signal;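 note: z-score merges 667 nm fluorescence with per-spot signal-to-noise over triplicate slides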
[5] = molecular target: Follistatin (Homo sapiens) (UniProt P19883); test: FST protein binding to printed compounds – biochemical, small-molecule microarray, 635/667 nm fluorescence, primary screen (AID 1132); settings: 635 nm fluorescence, higher = more signal
Sequence of Follistatin (Homo sapiens) (P19883 whole entry, looked up): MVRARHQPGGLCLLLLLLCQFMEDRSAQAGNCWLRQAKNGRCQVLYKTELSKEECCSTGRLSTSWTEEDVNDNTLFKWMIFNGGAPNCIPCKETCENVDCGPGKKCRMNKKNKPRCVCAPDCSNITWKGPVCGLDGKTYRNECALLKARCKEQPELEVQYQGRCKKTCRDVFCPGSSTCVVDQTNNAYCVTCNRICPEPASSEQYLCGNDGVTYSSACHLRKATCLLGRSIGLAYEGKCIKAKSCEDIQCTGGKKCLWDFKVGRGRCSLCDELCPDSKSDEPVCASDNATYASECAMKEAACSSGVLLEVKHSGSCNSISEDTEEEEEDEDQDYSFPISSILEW

[6] = molecular target: Fibroblast growth factor 2 (Homo sapiens) (UniProt P09038); test: basic fibroblast growth factor binding to printed compounds – biochemical, small-molecule microarray, 635/667 nm fluorescence, primary screen (AID 1133); settings: FGF2, fluorescence 635/667, higher = more signal
Sequence of Fibroblast growth factor 2 (Homo sapiens) (P09038 whole entry, looked up): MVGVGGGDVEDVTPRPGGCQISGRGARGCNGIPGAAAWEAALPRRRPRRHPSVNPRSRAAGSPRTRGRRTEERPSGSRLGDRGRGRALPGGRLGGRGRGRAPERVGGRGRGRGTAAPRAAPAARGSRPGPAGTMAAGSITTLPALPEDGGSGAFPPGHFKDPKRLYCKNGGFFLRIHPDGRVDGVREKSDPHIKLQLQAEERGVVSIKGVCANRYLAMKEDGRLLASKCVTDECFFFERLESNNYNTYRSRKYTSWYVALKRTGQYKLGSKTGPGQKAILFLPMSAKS

[7] = JC-1 mitochondrial potential readout, lung cancer cells – cell-based, A549, JC-1 fluorescence, basal, 24 h, 100 nL, profiling panel (AID 1138); settings: higher = more signal;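 note: A549 lung adenocarcinoma cells under basal conditions with no added stimulus; test concentration not given here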
Lefty1 = Lefty1 protein binding to printed compounds – biochemical, small-molecule microarray, 635/667 nm fluorescence, primary screen (AID 1139); settings: fluorescence 635/667, higher = more signal
[8] = test system: wheat germ agglutinin (Triticum aestivum), Alexa647-labelled; test: Alexa647-WGA lectin binding to printed small molecules – biochemical, small-molecule microarray, 635/667 nm fluorescence, artefact control for SMM control-protein annotation, profiling panel (AID 1140); settings: WGA-A647 binding, 635 nm fluorescence, higher = more signal;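 note: score merges 667 nm feature emission with signal to noise over triplicate slides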
[9] = molecular target: Luciferin 4-monooxygenase (Photinus pyralis) (UniProt P08659); test: inhibition of purified Photinus pyralis luciferase – biochemical, luminescence, purified enzyme, 2006 set, primary screen (AID 1141); settings: purified firefly luciferase, SteadyGlo luminescence, 30 min; higher = more signal, called active from +8 up or from −8 down;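 note: cell-free assay with purified firefly luciferase at 100 ng per well in PBS; test concentration not given here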
Sequence of Luciferin 4-monooxygenase (Photinus pyralis) (P08659 whole entry, looked up): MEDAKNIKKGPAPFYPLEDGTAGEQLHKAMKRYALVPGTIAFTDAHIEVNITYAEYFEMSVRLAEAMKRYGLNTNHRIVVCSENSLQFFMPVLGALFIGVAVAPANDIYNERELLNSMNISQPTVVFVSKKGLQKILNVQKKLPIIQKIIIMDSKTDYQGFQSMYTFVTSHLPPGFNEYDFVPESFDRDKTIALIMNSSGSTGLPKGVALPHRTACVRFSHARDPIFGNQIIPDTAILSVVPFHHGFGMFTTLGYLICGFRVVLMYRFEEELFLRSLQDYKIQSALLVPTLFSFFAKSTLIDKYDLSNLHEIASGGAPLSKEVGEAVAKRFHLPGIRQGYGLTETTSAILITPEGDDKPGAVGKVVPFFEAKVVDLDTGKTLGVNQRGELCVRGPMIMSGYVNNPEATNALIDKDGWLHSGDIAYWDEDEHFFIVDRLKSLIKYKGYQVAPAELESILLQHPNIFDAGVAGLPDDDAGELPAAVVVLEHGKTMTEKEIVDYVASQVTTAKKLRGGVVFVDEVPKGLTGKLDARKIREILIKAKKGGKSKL

Row | Structure (SMILES) | composite z-score [1] | composite z-score [2] | composite z-score [3] | composite z-score [4] | composite z-score [5] | composite z-score [6] | z-score [7] | composite z-score (Lefty1) | composite z-score [8] | z-score [9]
1 | CC(C)c1ccc(NN2C(C(O)c3ccc(C#N)cc3)C=CC3C(=O)N(c4ccccc4)C(=O)C32)cc1 (stereo not given) | 0.433 | 1.21 | 1.97 | 1.04 | 1.01 | -0.14 | -0.131 | -0.278 | 0.949 | -0.973 (inactive)
2 | CCCCNC(=O)c1ccc(C#CC(C)(C)C)c(OC(C)=O)c1 | 0.213 | 0.712 | 0.797 | 0.587 | 0.665 | 0.553 | -0.895 | 0.777 | 0.64 | 0.856 (inactive)
3 | C=CCOC(=O)[C@@H]1[C@H]2C(=O)O[C@H](c3ccccc3)[C@H](c3ccccc3)N2[C@H](c2ccc(OCCOC(=O)[C@@H]3C[C@@H]4C(=O)N[C@@H](CCCC[N+](C)(C)C)C(=O)N4[C@@H]3c3ccc(O)cc3)cc2)[C@@]12C(=O)Nc1ccc(I)cc12 | 2.68 | 1.15 | 0.67 | 0.412 | 1.12 | 1.24 | -1.76 | 1.08 | 0.216 | -2.38 (inactive)
4 | CN(C)CCCCCCNC(=O)[C@@H]1C[C@@H]2C(=O)N3CCC[C@H]3C(=O)N2[C@@H]1c1cccc(OCCO)c1 | 2.58 | 1.23 | 0.338 | 0.552 | 1.37 | 1.58 | -0.17 | 1.48 | 1.1 | -0.138 (inactive)
5 | C=CCC(OC(C)=O)[C@@H]1[C@@H](N(Cc2ccc(-c3cccc(C(F)(F)F)c3)o2)C(=O)Cc2ccc(OC)cc2)c2cc(OCCCO)ccc2N1C(=O)c1ccc(-c2ccccc2)cc1 (stereo not given in full) | -0.0127 | -0.501 | -0.326 | -0.771 | 0.569 | 0.119 | 0.0544 | 0.0533 | -0.402 | 0.244 (inactive)
6 | CC(C)N1C(=O)c2ccccc2[C@@H](C(=O)NCCN2CCOCC2)[C@@H]1c1ccc(CO)cc1 | 1.3 | -0.736 | -0.378 | -1.99 | -0.0463 | -1.57 | 0.156 | -0.786 | -1.23 | 0.128 (inactive)
7 | CC#CCO[Si](C#Cc1ccccc1)(C(C)C)C(C)C | -1.71 | -1.42 | -0.357 | -0.965 | -0.711 | 0.0353 | -1.01 | -0.531 | -0.874 | 0.741 (inactive)
8 | CC(C)[Si](C#CCCCC#N)(O[C@H](c1ccccc1)c1cn(Cc2ccccc2)nn1)C(C)C | 1.01 | 0.694 | -0.359 | 0.534 | 0.793 | 0.725 | 0.408 | 0.809 | 0.235 | -0.254 (inactive)
9 | CC(C)C[C@@H]1NC(=O)[C@@H]2C[C@H](C(=O)NCCCCCCN)[C@H](c3cccc(OCCO)c3)N2C1=O | 2.25 | 1.11 | 0.344 | 0.662 | 1.32 | 0.548 | -0.645 | 1.51 | 1.1 | 0.459 (inactive)
10 | CCOc1cc(C(O)C2C=CC3C(=O)NC(=O)C3N2Nc2ccc(Cl)cc2Cl)ccc1O (stereo not given) | -0.254 | -0.537 | 0.725 | 0.332 | -0.403 | -0.744 | -0.262 | -1.33 | 0.235 | 0.445 (inactive)
11 | COc1ccc([C@H]2OC[C@@H]3C[C@H](Cc4ccccc4)C(=O)N32)cc1 | 0.606 | 0.358 | 0.0039 | 0.179 | 0.416 | 0.511 | 0.239 | 0.374 | 0.582 | -0.0539 (inactive)
12 | COc1ccc([Si](C)(C)[C@@H]2[C@@H](CC(=O)N3CCC[C@H]3CO)O[C@]3(C(=O)N(Cc4cccc(N5C(=O)COc6ccccc65)c4)c4ccccc43)[C@H]2C)cc1 | 1.43 | 1.21 | 0.438 | 0.711 | 0.821 | 1.22 | -0.522 | 0.984 | 1.15 | -0.23 (inactive)
13 | [N-]=[N+]=Nc1ccccc1[C@@H]1OC(c2ccc(OCCCO)cc2)=N[C@]1(Cc1ccccc1)C(=O)N1CCCCC1 | 0.782 | 1.24 | 0.218 | 1.02 | 1.21 | 0.768 | -1.07 | 0.816 | 1.03 | -5.31 (inactive)
14 | CCCCN1CC=CC23O[C@@H]4/C=C\CCCOC(=O)C4[C@H]2C(=O)N(CCO)[C@@H]3C1=O (stereo not given in full) | 1.3 | 0.0166 | 0.101 | -1.25 | -1.03 | -1.33 | -0.655 | -0.832 | -0.724 | 1.19 (inactive)
15 | [N-]=[N+]=Nc1ccccc1C[C@]1(C(=O)N2CCOCC2)COC(c2ccc(OCCCO)cc2)=N1 | 0.964 | 1.24 | 0.144 | 1.04 | 0.39 | -0.313 | 0.9 | -0.0478 | 0.606 | -5.96 (inactive)
16 | [N-]=[N+]=NCc1ccccc1[C@H]1OC(c2ccc(OCCCO)cc2)=N[C@@]1(Cc1ccccc1N=[N+]=[N-])C(=O)NCC(O)CO (stereo not given in full) | 0.363 | 1.22 | 0.566 | 0.711 | 1.13 | -0.401 | 0.118 | 0.194 | 1.12 | -2.09 (inactive)
17 | C=C[C@@H](CO)N(Cc1ccc(OC)cc1)S(=O)(=O)c1ccc(Br)cc1 | 1.53 | 0.687 | 0.188 | -0.0952 | 0.351 | 0.965 | 0.739 | -0.327 | 0.316 | 0.356 (inactive)

Row | Structure (SMILES) | composite z-score [1] | composite z-score [2] | composite z-score [3] | composite z-score [4] | composite z-score [5] | composite z-score [6] | z-score [7] | composite z-score (Lefty1) | composite z-score [8] | z-score [9]
18 | CCOC(=O)C=Cc1cccc(C)c1O | 0.0346 | -0.0448 | 0.617 | 0.252 | 0.208 | 0.0326 | -1.56 | -0.0408 | -0.399 | -9.24 (active)
19 | C[N+](C)(C)CCCC[C@@H]1NC(=O)[C@@H]2C[C@H](C(=O)NCCCCCCN)[C@H](c3cccc(OCCO)c3)N2C1=O | 3.26 | 1.16 | 0.866 | 0.841 | 0.976 | 0.5 | 0.197 | 1.16 | 1.11 | -0.583 (inactive)
20 | CC(CO)N1C(=O)[C@@H]2[C@H]3C(=O)OCC=C[C@H]3OC23C=CCN(Cn2nnc4ccccc42)C(=O)[C@@H]13 (stereo not given in full) | -1.02 | -1.43 | -0.432 | -0.8 | -0.72 | -0.358 | -0.528 | -0.406 | -0.596 | 0.27 (inactive)
21 | COCCOC(=O)N1C(=O)[C@@]2(c3ccccc31)[C@H](C(=O)NC[C@H](O)c1ccccc1)[C@H]1C(=O)O[C@H](c3ccccc3)[C@H](c3ccccc3)N1[C@@H]2c1ccc(O)cc1 | 1.43 | 1.26 | 0.818 | 0.965 | 1.34 | 1.61 | -1.17 | 1.23 | 0.648 | 0.883 (inactive)
22 | C=CC[C@]1(C(=O)N2CCCCC2)N=C(c2ccc(OCCCO)cc2)O[C@H]1c1ccccc1CN=[N+]=[N-] | 1.33 | 1.24 | 0.293 | 1.01 | 1.29 | 0.524 | 1.29 | 0.228 | 0.657 | 0.498 (inactive)
23 | CCCCCN1CC=CC23O[C@@H]4/C=C\CCCOC(=O)C4[C@H]2C(=O)N(C(C)CO)[C@@H]3C1=O (stereo not given in full) | 0.465 | -0.402 | -0.249 | 0.659 | -0.87 | -1.08 | 0.17 | -0.476 | 0.916 | -0.179 (inactive)
24 | COc1ccc([Si](C)(C)[C@H]2[C@H](CC(=O)N3CCC[C@H]3CO)O[C@@]3(C(=O)N(Cc4ccc(N5CCOC5=O)cc4)c4ccccc43)[C@@H]2C)cc1 | 2.43 | 1.18 | 0.395 | 0.692 | 1.34 | 1.56 | 2.59 | 1.16 | 0.697 | 0.31 (inactive)
25 | C=CCC(OC(C)=O)[C@@H]1[C@@H](N(Cc2ccc(-c3cccc(C(F)(F)F)c3)o2)C(=O)c2ccc(-c3ccccc3)cc2)c2cc(OCCCO)ccc2N1C(=O)Cc1ccc2ccccc2c1 (stereo not given in full) | -0.0298 | -0.504 | 0.0827 | 0.229 | 0.438 | -0.482 | 0.0819 | -0.175 | -0.0916 | 0.429 (inactive)
26 | O[C@@H](Cc1ccccc1)[C@@H](/C=C/C1CC1)N(CC#Cc1ccccc1)Cc1ccccc1Br | 0.167 | -0.33 | 0.284 | -0.651 | -1.12 | -1.71 | 0.163 | -0.512 | -1.11 | -0.375 (inactive)
27 | COC(=O)[C@@]1(Cc2ccccc2)[C@H]2c3cc(C(=O)N(C)C)n(Cc4ccc(C)o4)c3C[C@H]2CN1C(=O)c1ccccc1 | 2.6 | 1.21 | 1.73 | 0.705 | 0.764 | 0.188 | -0.0901 | -0.566 | 1.26 | 0.429 (inactive)
28 | CN(C)C(=O)[C@@]1(Cc2ccccc2CN=[N+]=[N-])N=C(c2ccc(OCCCO)cc2)O[C@H]1c1ccccc1N=[N+]=[N-] | 2.09 | 1.27 | 0.801 | 0.983 | 0.711 | -0.0088 | -1.02 | 0.627 | 1.22 | -6.81 (inactive)
29 | C=CC[C@@]1(C(=O)NCCCOC)N=C(c2ccc(OCCCO)cc2)O[C@@H]1c1ccccc1N=[N+]=[N-] | 2.2 | 1.21 | 0.474 | 1.03 | 1.28 | 0.0912 | 1.3 | -0.115 | 0.736 | -3.67 (inactive)
30 | CN(C)C(=O)[C@@]1(Cc2ccccc2)N=C(c2ccc(OCCCO)cc2)O[C@H]1c1ccccc1 | 2.33 | 1.24 | 0.179 | 0.971 | 0.232 | 0.393 | 0.568 | -0.557 | 1.21 | -0.794 (inactive)
31 | COc1cc2c(cc1O)C(C1CC1)N(C)CC2 (stereo not given) | -1.19 | -2.06 | -0.532 | -1.18 | -1.09 | -0.716 | 1.32 | -1.59 | -0.413 | -0.872 (inactive)
32 | CCCCC(CC)C(O)C1C=CC2C(=O)N(C)C(=O)C2N1Nc1ccccc1 (stereo not given) | 1.51 | 1.21 | 0.592 | 0.852 | 0.22 | -0.364 | 0.665 | -0.118 | 0.795 | 0.546 (inactive)
33 | CCC#CCN(Cc1ccccc1Br)[C@H](/C=C/C1CC1)[C@@H](O)Cc1ccccc1 | 0.251 | -0.499 | -0.579 | -0.805 | -0.837 | -0.984 | -0.368 | -0.355 | -0.366 | 0.619 (inactive)
34 | C=C(/C(=C/C[C@H](OC(C)=O)c1ccc(CO)o1)c1cnc2ccccc2c1)C(C)C | 1.07 | 1.16 | 0.38 | 0.988 | 1.39 | 1.41 | -0.874 | 1.55 | 1.33 | -1.41 (inactive)
